In the library only some 4.8% were active in any assay of this set; here they are far more common.
ssDAF-12 act: S. stercoralis DAF-12 nuclear receptor activators, primary screen, cell-based, luminescence, HEK293, GRIP1 co-expression, lit1-tk-luc | actives 1% (n = 370,000) | activation, % at 6.8 µM | HEK293 ssDAF-12/GRIP1 lit1-tk-luc reporter; % of 3 µM dafachronic acid response | Nuclear hormone receptor DAF-12 (Strongyloides stercoralis);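 active = activation above the mean over all tested compounds plus 3 SD, cut at about 0.9% in these data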
DAX1 inh-1: DAX1 (NR0B1) inhibitors, primary screen, cell-based, HEK293, Gal4-DAX1, luciferase luminescence | Nuclear receptor subfamily 0 group B member 1 (Homo sapiens), P51843 | HEK293 Gal4-DAX1 luciferase reporter | inhibition, % at 6.75 µM | actives 0.99% (n = 340,000) | AID 504766, 2011;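 active = inhibition above the mean over all tested compounds plus 3 SD, cut at about 4.2% in these data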;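 note: inhibition shows as a rise in luminescence from relieved DAX1 repression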
Target sequence (P51843 207-470 limits assumed): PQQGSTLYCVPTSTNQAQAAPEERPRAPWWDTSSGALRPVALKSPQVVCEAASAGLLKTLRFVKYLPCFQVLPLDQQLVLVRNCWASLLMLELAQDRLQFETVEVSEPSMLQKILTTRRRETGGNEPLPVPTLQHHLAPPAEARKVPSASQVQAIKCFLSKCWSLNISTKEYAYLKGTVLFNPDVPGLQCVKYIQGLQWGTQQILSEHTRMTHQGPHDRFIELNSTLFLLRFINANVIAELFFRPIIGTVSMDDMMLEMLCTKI
hgDAF-12 ag: H. glycines DAF-12 receptor agonists, primary screen, cell-based, luminescence, HEK293, GAL4 fusion, UAS-luciferase; Nuclear hormone receptor DAF-12 (Heterodera glycines), GAL4 fusion; HEK293 GAL4-hgDAF12 UAS-luciferase reporter, agonist luminescence; normalized to butyrate control; activation, % at 6.8 µM; actives 1.8% (n = 370,000); AID 687014, 2013;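 active = activation above a cutoff set at the mean of all screened compounds plus 3 SD, cut at about 10% in these data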
DAX1 inh-2: DAX1 (NR0B1) inhibitors on StAR promoter, primary screen, cell-based, luminescence, SF-1 (NR5A1), full-length DAX-1 | HEK293T StAR-luciferase reporter, SF-1/DAX-1 repression relief | inhibition, % at 6.8 µM | actives 1.1% (n = 370,000) | AID 652010, 2013;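 active = inhibition above the mean over all tested compounds plus 3 SD, cut at about 3.6% in these data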;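 note: higher inhibition means more luminescence from relief of DAX-1 repression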
hcDAF12 agonist: H. contortus DAF-12 nuclear receptor activators, primary screen, cell-based, luminescence, HEK293, lit1-tk-luc reporter; HEK293 hcDAF-12 lit1-tk-luc reporter; 0% DMSO, 100% Δ7-dafachronic acid; activation, % at 6.8 µM; actives 1.4% (n = 370,000); AID 652067, 2013;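 active = activation above the mean of all tested compounds plus 3 SD, cut at about 5.5% in these data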
SMARCA2 activ: SMARCA2 (BRM) function activators, primary screen, cell-based, luminescence, high throughput; MG213 cells, MMTV-luciferase reporter, dexamethasone, overnight; activation, % at 9.1 µM; actives 1% (n = 370,000); AID 652017, 2013; in the data active = activation above about 7.8%
LXR ag: LXR agonists, Gal4 luciferase reporter, confirmation, counter-screen for hcDAF-12 agonist project, cell-based, luminescence, HEK293, H. contortus campaign; AID 743027, 2013; 3,400 tested, under 10 active; activation, % at 6.8 µM; HEK293 Gal4-LXR tk-luc reporter, 24 h; normalized: DMSO 0%, positive control 100%; shares compounds with hcDAF12 agonist;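 active = mean percent activation of the reporter above a cutoff set as the average over tested compounds plus their standard deviation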
hcDAF12 ag: H. contortus DAF-12 receptor agonists, confirmation, cell-based, luminescence, HEK293, lit1-tk-luc, triplicate; activation, % at 6.8 µM; HEK293 hcDAF-12 lit1-tk-luc reporter; % of Δ7-dafachronic acid response; shares compounds with hcDAF12 agonist; actives 61% (n = 3,400);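 active = mean activation across triplicate tests above the threshold derived from the earlier primary screen, cut at about 5.5% in these data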
Numbers stand for hits; n = inactive; x = not tested or not shown.

SMILES	ssDAF-12 act	DAX1 inh-1	hgDAF-12 ag	DAX1 inh-2	hcDAF12 agonist	SMARCA2 activ	LXR ag	hcDAF12 ag
COc1ccc(Cl)cc1C(=O)O/N=C(\N)c1ccccn1	n	n	n	n	7.1	7.8	n	n
CCOCCCn1c(SCc2nc3ccccc3s2)nc2ccccc2c1=O	n	n	n	n	n	n	x	x
COC(=O)c1ccc(S(=O)(=O)N2CCC(NC(=O)Cc3ccccc3)CC2)cc1	n	x	n	n	n	n	x	x
c1ccc(N2CC3CCc4ccccc4C3=N2)cc1 (stereo unspecified)	1.4	n	n	n	12	n	n	12
O=C(Nc1ccccc1N1CCCCC1)c1ncoc1-c1cccc(F)c1	n	n	n	n	7.0	n	n	n
Cn1c(O)c(N=NC(=O)Cn2ccc(C(F)(F)F)n2)c2ccccc21	n	n	n	n	9.1	n	n	n
NC(=O)c1c(NC(=O)c2ccccc2F)sc2c1CCCC2	n	5.4	13	n	9.0	n	n	7.3
Cc1ccc2nc(-c3ccc(NC(=O)COC(=O)c4ccc([N+](=O)[O-])o4)cc3)sc2c1	1.3	n	23	4.0	7.4	n	n	8.8
O=C(CSc1ccsc1[N+](=O)[O-])NCCc1ccccc1	n	n	n	n	n	n	x	x
N#C/C(=C(/O)CN1CCCCC1)c1nc(-c2ccc(Cl)cc2)cs1	n	n	n	n	n	n	x	x
CCOC(=O)C(C)(C)Sc1nc2c(cnn2-c2ccc(C)cc2)c(=O)[nH]1	n	n	n	n	8.8	n	n	n
Cc1[nH]nc2c1C(c1cccc(C(F)(F)F)c1)NC2=O (stereo unspecified)	n	x	n	n	n	n	x	x
O=C(CN1CCN(c2ccccc2O)CC1)NC(=O)NCc1ccco1	n	n	n	n	n	n	x	x
Nc1cc(N)cc(-c2nc3ccccc3[nH]2)c1	n	n	n	n	8.9	n	n	n
O=C(c1cccc(Cl)c1)N1CCN(c2ccnc3cc(Cl)ccc23)CC1	n	x	n	x	n	x	x	x
Cc1ccccc1C(=O)N[C@H](C(=O)N1CCC[C@H]1C(=O)NCCc1ccccc1Cl)c1ccccc1	n	x	n	n	n	n	x	x
CC1(C)Cc2cccc(OCC(=O)NCCc3ccc(S(N)(=O)=O)cc3)c2O1	n	n	n	n	n	n	x	x
O=C(CSC(=S)N1CCCCC1)Nc1nc(-c2ccccc2)c(-c2ccccc2)o1	n	n	n	n	n	n	x	x
CCOC(=O)c1ccc(S(=O)(=O)Nc2cc(C(=O)O)ccc2Cl)cc1	n	n	n	n	7.2	n	n	n
Cc1nc(-c2ccccc2)nc(Cl)c1Cl	n	n	n	n	n	n	x	x
Nc1ccc2nc(-c3ccc(Cl)cc3)[nH]c2c1	n	n	n	n	7.0	n	n	n
COc1ccc(S(=O)(=O)NC(C)C(=O)NCc2ccncc2)cc1C (stereo unspecified)	n	n	n	n	n	n	x	x
CC(=O)N=c1sc2c3ccccc3ccc2n1C	n	n	n	n	7.5	n	n	n
O=C1NC(=S)SC1=Cc1cccs1	n	n	n	n	n	n	x	x
COc1cccc2c1C(=O)c1c(O)c3c(c(O)c1C2=O)C[C@@](O)(C(=O)CO)C[C@@H]3OC1CC(N)C(O)C(C)O1 (stereo partly specified)	7.3	n	n	n	11	n	n	n
SMILES	ssDAF-12 act	DAX1 inh-1	hgDAF-12 ag	DAX1 inh-2	hcDAF12 agonist	SMARCA2 activ	LXR ag	hcDAF12 ag
O=C(O)c1cccc2c1-c1ccc(Cl)cc1C2=O	n	n	n	n	n	n	x	x
COc1ccc(CCNC(=O)[C@H](C)N2C(=O)N3CCc4c([nH]c5ccccc45)[C@@]3(C)C2=O)cc1OC	n	n	n	n	n	n	x	x
O=C1/C(=C/Nc2ccc3c(c2)OCO3)CCc2ccccc21	n	n	n	n	9.4	n	n	7.5
CC(C)[C@@H]1CC[C@@H](C)C[C@H]1OC[B-](F)(F)F	n	x	n	n	n	n	x	x
CC(=O)C1=C(O)C(=O)N(CCc2ccccc2)C1c1ccccc1[N+](=O)[O-] (stereo unspecified)	n	n	n	n	7.3	n	n	n
Cc1ccc(-c2nc(N/N=C/c3ccncc3)c3ccccc3n2)cc1	1.1	n	n	n	15	n	n	20
COc1ccc(-c2cc(NC(=O)Cc3c[nH]c4ccccc34)ccc2Nc2cccnc2)c(OC)c1	n	x	n	n	n	n	x	x
CCC(C)NC(=O)CSc1nnc(-c2cc(OC)c(OC)c(OC)c2)o1 (stereo unspecified)	n	x	n	n	n	n	x	x
C=CCSc1n[nH]c(-c2ccc(OCCC)cc2)n1	x	n	x	x	x	x	x	x
O=C(Nc1cccnc1Cl)c1cc2ccccc2o1	2.8	4.2	12	n	9.3	n	n	n
O=C(Nc1nnc(-c2ccccc2Cl)o1)c1nc2ccccc2s1	1.2	n	n	n	8.8	n	n	n
C/C(=N\OCc1cccc(C(=O)O)c1)c1ccc(Cl)cc1	n	x	13	n	8.8	n	n	n
CCCOc1ccc(OCCSc2ncccn2)cc1	n	n	n	n	6.8	n	n	n
COc1ccc(NC(=O)Cc2nc3ccccc3[nH]2)cc1	n	n	n	n	n	n	x	x
CC(C)CNC(=S)NC1CC2CCC(C1)N2Cc1ccccc1 (stereo unspecified)	n	n	n	n	6.8	n	n	n
COc1ccc(OCCOCCN2CCc3ccccc3C2)cc1	n	n	n	n	n	n	x	x
COC(=O)c1ccccc1NC(=O)c1c(O)c2c([nH]c1=O)CCCC2	n	n	n	n	n	n	x	x
Oc1[nH]c2ccccc2c1C=Nc1ccc2c(c1)OCCO2	n	n	13	n	8.4	n	n	6.9
